Results on 35 compounds are retold here after ChEMBL document CHEMBL3433997, “St. Jude Leishmania screening dataset” (2016).

Format in all cases: functional
In experiment [1] the target is Solute carrier family 2, facilitated glucose transporter member 1 (Homo sapiens) (UniProt P11166). The experiment can be described thus: ST_JUDE_LEISH: Cytotoxicity at 2uM final concentration against transgenic Leishmania Mexicana promastigotes LmGLUT1 that are glucose transport deficient and complemented with the human glucose transporter GLUT1. Activity is measured by DNA content using SYBR green in vitro.
Solute carrier family 2, facilitated glucose transporter member 1 (Homo sapiens), sequence (P11166 whole entry): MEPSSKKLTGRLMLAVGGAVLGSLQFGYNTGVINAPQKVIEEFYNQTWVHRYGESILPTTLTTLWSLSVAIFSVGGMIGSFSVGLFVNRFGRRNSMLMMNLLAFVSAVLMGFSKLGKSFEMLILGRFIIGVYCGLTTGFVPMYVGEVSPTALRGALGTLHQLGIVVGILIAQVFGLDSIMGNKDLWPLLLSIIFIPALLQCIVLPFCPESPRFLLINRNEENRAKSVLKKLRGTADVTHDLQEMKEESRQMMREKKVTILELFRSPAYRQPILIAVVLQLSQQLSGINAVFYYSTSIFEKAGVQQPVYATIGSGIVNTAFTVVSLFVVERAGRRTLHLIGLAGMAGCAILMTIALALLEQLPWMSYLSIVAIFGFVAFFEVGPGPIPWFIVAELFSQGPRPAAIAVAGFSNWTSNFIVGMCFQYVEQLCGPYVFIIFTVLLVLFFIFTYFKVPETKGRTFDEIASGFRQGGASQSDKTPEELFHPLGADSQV

For experiment [2], the target named is Hexose transporter 1 (Plasmodium falciparum) (UniProt O97467). The experiment is described as follows: ST_JUDE_LEISH: Cytotoxicity at 2uM final concentration against transgenic Leishmania Mexicana promastigotes LmPfHT that are glucose transport deficient and complemented with the Plasmodium falciparum hexose transporter. Activity is measured by DNA content using SYBR green in vitro.

Experiment [3] has as its target Glucose transporter (Leishmania mexicana) (UniProt O61059). The experiment is described as follows: ST_JUDE_LEISH: Cytotoxicity at 2uM final concentration against transgenic Leishmania Mexicana promastigotes LmGT2 that are glucose transport deficient and complemented with the L. Mexicana glucose transporter 2. Activity is measured by DNA content using SYBR green in vitro.

What is called inhibition is the drop in the measured response relative to a control, in per cent. For `CCOCc1cnc(C)nc1CNC(=O)c1c(C)[nH]c2ccc(C)cc12`, the inhibition in experiment [1] is 0.96%; in experiment [2], 0.7%; in experiment [3], 1.12%.

Consider `CN(C)CCCN(C)c1cccc2c1nc(-c1cccnc1)n2CCNCc1ccccc1`, for which the inhibition in experiment [1] was found to be 6.47%; in experiment [2], 7.52%; in experiment [3] it was 1.45%.

For `Cc1cc2c(cc1C(F)(F)F)N(C(=O)Nc1cc(C(=O)NCCN(C)C)cc(C(F)(F)F)c1)CC2`, the results for the inhibition in experiment [1], in experiment [2] and in experiment [3] were 4.3%, 2.66% and 3.69%, respectively.

For the compound `Cc1ccc(CNC(=O)[C@H](CC(C)C)Nc2cc(C)nc(Nc3ccccc3)n2)cc1`, the inhibition in experiment [1] was 3.16%; in experiment [2], 4.07%; in experiment [3], -0.24%.

On to `CCOC(=O)c1c(CN2CCCC2)n(-c2ccccc2)c2cc(Br)c(O)cc12`, for which the inhibition was 17% in experiment [1], 14% in experiment [2] and 16.7% in experiment [3].

In the case of `CCC[C@@H]([C@@H](CC1CCCCC1)C(=O)N[C@@H](CCCCNS(C)(=O)=O)C(=O)Nc1nccs1)N(O)C=O`, the results for the inhibition in experiment [1], in experiment [2] and in experiment [3] were 1.61%, 3.98% and -0.28%, respectively.

For the compound `Cc1cc(N[C@@H](Cc2ccccc2)C(=O)Nc2ccccc2)nc(NCCc2cccs2)n1`, the results for the inhibition in experiment [1], in experiment [2] and in experiment [3] were 4.14%, 2.39% and 1%, respectively.

On to `c1ccc(-c2cc(NCCCn3ccnc3)nc(-c3cccnc3)n2)cc1`, for which the inhibition came to 2.2% in experiment [1], 3.19% in experiment [2] and 0.94% in experiment [3].

In the case of `Cc1cccc(C(=O)NC(NC(=S)Nc2ccc([N+](=O)[O-])cc2)C(Cl)(Cl)Cl)c1` (stereo not given), the inhibition was 3.68% in experiment [1], 3.52% in experiment [2] and -0.6% in experiment [3].

Consider `COc1ccc2nccc([C@@H](O)CN3CCC(NC(=O)c4ccc(Cl)c(Cl)c4)CC3)c2c1`, for which the inhibition in experiment [1] amounted to 25.5%; in experiment [2] it was 41.7%; in experiment [3] it was 18.8%.

With `Nc1cc(-c2ccc(Br)cc2O)nc2ccccc12`, the inhibition in experiment [1] worked out at 1.51%; in experiment [2] it was 0.65%; in experiment [3], 2.06%.

As for `COc1c(O)cc2oc(-c3ccc(O)cc3)cc(=O)c2c1O`, the inhibition is 1.18% in experiment [1], 1.7% in experiment [2] and 3.31% in experiment [3].

For the compound `COCCN(C)CCCOc1cc2c(cc1OC)ncn2-c1cc(OCc2ccccc2C(F)(F)F)c(C(N)=O)s1`, the values for the inhibition in experiment [1], in experiment [2] and in experiment [3] were 2.27%, 4.55% and 1.49%, respectively.

Turning to `COc1ccc2ncc(Cl)c(NCC3(O)CCC(NCc4ccc5c(n4)NC(=O)CS5)CC3)c2n1` (stereo not given), the results for the inhibition in experiment [1], in experiment [2] and in experiment [3] were 4.63%, 3.3% and 1.82%, respectively.

Regarding `O=[N+]([O-])c1cccc(NC(=S)N2CCCN(Cc3ccc(F)cc3F)CC2)c1`, the inhibition is 0.91% in experiment [1], 1% in experiment [2] and 0.66% in experiment [3].

`CN1CCN(Cc2cccc(-c3ccc4c(Nc5ccc(F)cc5Cl)ccnc4c3)c2)CC1`: the inhibition in experiment [1] is 4.11%; in experiment [2], 6.5%; in experiment [3], 3.82%.

Take `CCCNCc1ccc(-c2ccc(CN(Cc3ccc4c(c3)OCO4)C(=O)Cc3cccnc3)cc2)nc1`: the results for the inhibition in experiment [1], in experiment [2] and in experiment [3] were 23.9%, 15.2% and 10.2%, respectively.

Take `Cc1cc(=NN=Cc2ccc(Cl)cc2)c2cc(F)ccc2[nH]1`: the inhibition in experiment [1] is -0.08%; in experiment [2], 0.68%; in experiment [3] it was -0.34%.

For the compound `FC(F)(F)c1ccc2[nH]c(-c3ccc(-c4ccc(CNCCc5ccncc5)cc4)cc3)nc2c1`, the figures for the inhibition in experiment [1], in experiment [2] and in experiment [3] were 1.37%, -3.26% and 0.57%, respectively.

Consider `Cc1cc(N[C@@H](Cc2ccccc2)C(=O)NCc2cccc(F)c2)nc(NCCCOC(C)C)n1`, for which the results for the inhibition in experiment [1], in experiment [2] and in experiment [3] were 0.45%, 1.37% and 1.72%, respectively.

For the compound `Cc1cc(N(C)CCN(C)C)nc(Nc2ccc(Cl)cc2)n1`, the results for the inhibition in experiment [1], in experiment [2] and in experiment [3] were 5.23%, 5.67% and 7.48%, respectively.

For `CC(C)(CNCc1cc(Cl)cc(Cl)c1)c1nc(-c2ccnc(N)n2)c(-c2ccc(Cl)c(O)c2)[nH]1`, the inhibition was -0.09% in experiment [1], 0.95% in experiment [2] and 2.11% in experiment [3].

`COc1cc2nc(N3CCN(c4cc(C)ccc4C)CC3)nc(N)c2cc1OC`: the inhibition worked out at 1.13% in experiment [1], 0.08% in experiment [2] and 0.51% in experiment [3].

For the compound `CCNc1cc(C(=O)N[C@@H](Cc2ccccc2)[C@H](O)CNCc2cccc(-c3cncnc3)c2)cc(N2CCCC2=O)c1`, the values for the inhibition in experiment [1], in experiment [2] and in experiment [3] were 3.81%, 3.48% and 4.42%, respectively.

As for `CC(=O)c1ccc(N2CCN(CCC3(c4ccc(Cl)c(Cl)c4)COCN(C(=O)c4ccccc4)C3)CC2)cc1` (stereo not given), the inhibition in experiment [1] was 4.7%; in experiment [2] it was 1.18%; in experiment [3], -0.21%.

As to `CN1CCC(NCc2ccc(S(=O)(=O)Nc3ccc(Oc4cccc(Cl)c4)cc3)cc2)CC1`, the values for the inhibition in experiment [1], in experiment [2] and in experiment [3] were 1.15%, 1.05% and 0.97%, respectively.

As to `Cc1cccc(Nc2nccc(Nc3cccc(C(=O)NCCN4CCOCC4)c3)n2)c1`, the figures for the inhibition in experiment [1], in experiment [2] and in experiment [3] were 2.19%, 1.2% and 1.44%, respectively.

Turning to `CNCc1cccc2nc(-c3csc(Cc4cc(Cl)ccc4OCC(C)C)n3)[nH]c12`, the inhibition is -0.53% in experiment [1], 0.5% in experiment [2] and -0.08% in experiment [3].

In the case of `Oc1ccccc1CN(CCCN(Cc1ccccn1)Cc1ccccc1O)Cc1ccccn1`, the inhibition was found to be 4.2% in experiment [1], 3.15% in experiment [2] and 4.96% in experiment [3].

In the case of `N=C(N)NC(=O)Nc1ccc(Cl)c([N+](=O)[O-])c1`, the inhibition in experiment [1] was 0.49%; in experiment [2], 0.63%; in experiment [3], 0.37%.

Consider `CCN(CCNC(=O)Cn1c(C)cc2cc([N+](=O)[O-])ccc21)c1cccc(C)c1`, for which the inhibition in experiment [1] worked out at 6.46%; in experiment [2], 6.77%; in experiment [3], 6.91%.

`O=c1nc2[nH]c3ccccc3n2c(=O)[nH]1`: the results for the inhibition in experiment [1], in experiment [2] and in experiment [3] were 3.69%, 2.18% and 3.41%, respectively.

For `Cc1cccc(CN2CCCN(Cc3ccc(C(=O)Nc4ccc(C(C)(C)C)cc4)cc3)CC2)c1`, the inhibition in experiment [1] was 1.47%; in experiment [2] it was 1.6%; in experiment [3] it was -0.38%.

`Cc1nnsc1C(=O)Nc1cccc(-c2ccc(-c3nc4cccc(C)c4[nH]3)s2)c1`: the inhibition was 1.88% in experiment [1], 1.77% in experiment [2] and 3.82% in experiment [3].

As for `O=C(Nc1ccc(-c2cccc(-c3nc4cc(C(F)(F)F)ccc4[nH]3)c2)cc1)Nc1ccc(F)c(F)c1F`, the inhibition was 0.81% in experiment [1], 0.04% in experiment [2] and -1.97% in experiment [3].
